Measured values from PubChem BioAssay (NCATS).
Records with an inconclusive call do not appear. Activity calls are given as the source filed them. Unless noted, calls follow the shape of the dose curve; as a rule, active = well fitted curve in either direction with a large enough effect (not every such curve was filed as active); inconclusive = small, poorly fitted or top-dose-only effect, or another doubt; inactive = flat fitted curve, though single readings scatter.

What was measured:
[1] = AP1 Signaling Pathway (AID 357); details: ME-180 (cervical carcinoma) AP-1-bla reporter, EGF-induced, beta-lactamase ratio, 5 h; at 17.2 µM (top of the series) unless noted;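 also: ME-180 reporter cells stimulated with EGF at its EC50 level; % is scaled to controls: 0 for no effect and ±100 for the full control effect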
Summary of the method: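 Read-out was the 460nm/530nm emission ratio (excitation 405nm) after CCF4 loading for 2.5 hours at room temperature. Cells carried an AP-1-driven beta-lactamase reporter, were stimulated with EC50 EGF plus compound for 5 hours, and AC50 values came from titrations.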

[2] = NFAT Signaling Pathway (AID 444); details: Jurkat NFAT-bla M1, carbachol, beta-lactamase ratio, 5 h; at 17.2 µM (top of the series) unless noted;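 also: carbachol stimulus at about its EC50 of 1 µM final; % is scaled to controls: 0 for no effect and ±100 for the full control effect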
Summary of the method: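 Read-out: CCF4 FRET ratio (460 nm/530 nm) after 1 h RT dye loading, used for %activity and AC50 from titration series. Cells: Jurkat NFAT-β-lactamase/M1 line, treated with compound plus 1 uM carbachol for 5 h, 37 °C.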

[3] = Stat Signaling Pathway (AID 446);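 also: ME-180 cervical cancer cells given 40 pM IL-6 alongside compound; SIE-controlled beta-lactamase reporter measured as 460/530 nm FRET emission ratio; % is scaled to controls: 0 for no effect and ±100 for the full control effect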
Summary of the method: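 IL-6/STAT signaling read in ME-180 cells via an SIE beta-lactamase reporter. Stimulus was 40 pM IL-6 (its AC50) for 5 hrs, so both activation and inhibition register.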

[4] = biological target: Glucocorticoid receptor (Homo sapiens) (UniProt P04150); assay: GR-GFP Redistribution (AID 450;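 active = compounds whose dose series gives a full or clear partial fitted curve of increased nuclear translocation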; also: potency is read from the fitted curve at half-maximal effect); details: U2OS GR-GFP nuclear translocation, laser cytometry, 2 h
Glucocorticoid receptor (Homo sapiens), sequence (P04150 whole entry, looked up): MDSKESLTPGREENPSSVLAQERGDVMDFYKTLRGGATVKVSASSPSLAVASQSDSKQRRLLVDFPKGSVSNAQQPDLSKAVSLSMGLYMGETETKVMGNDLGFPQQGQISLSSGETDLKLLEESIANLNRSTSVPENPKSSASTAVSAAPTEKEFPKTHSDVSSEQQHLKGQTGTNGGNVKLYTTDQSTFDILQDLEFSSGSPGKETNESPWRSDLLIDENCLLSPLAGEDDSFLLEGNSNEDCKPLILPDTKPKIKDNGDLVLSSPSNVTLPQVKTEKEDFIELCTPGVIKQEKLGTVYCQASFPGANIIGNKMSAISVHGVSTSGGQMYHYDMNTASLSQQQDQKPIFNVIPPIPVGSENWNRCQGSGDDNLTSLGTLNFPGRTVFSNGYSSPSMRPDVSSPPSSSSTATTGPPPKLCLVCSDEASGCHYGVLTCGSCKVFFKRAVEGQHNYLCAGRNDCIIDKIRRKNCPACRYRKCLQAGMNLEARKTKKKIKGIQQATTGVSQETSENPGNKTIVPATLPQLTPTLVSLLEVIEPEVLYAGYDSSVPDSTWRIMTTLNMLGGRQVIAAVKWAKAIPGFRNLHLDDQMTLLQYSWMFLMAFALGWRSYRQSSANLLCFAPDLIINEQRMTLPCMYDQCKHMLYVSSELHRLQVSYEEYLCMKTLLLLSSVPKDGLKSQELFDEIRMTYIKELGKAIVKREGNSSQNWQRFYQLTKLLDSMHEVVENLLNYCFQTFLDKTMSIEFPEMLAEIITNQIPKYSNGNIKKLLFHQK

OC1(c2ccc(F)cc2)CCNC1 (stereo not given)
inactive: activity change, negative = inhibition [1] 7.87% | activity change, negative = inhibition [2] -14.3% | outcome [3] | Potency [4] > 20.6 µM

O=c1[nH]c(=O)n(Cc2ccco2)c(O)c1C=NCc1ccc2c(c1)OCO2
inactive: activity change, negative = inhibition [1] -17.4% | activity change, negative = inhibition [2] 2.74% | outcome [3] | Potency [4] > 20.6 µM

CC1=NOC2(C)Nc3ncnn3C(c3ccccc3)C12 (stereo not given)
inactive: activity change, negative = inhibition [1] 20.5% | activity change, negative = inhibition [2] -2.94% | outcome [3] | Potency [4] > 20.6 µM

CC(=O)CC(C)(C)n1c[n+](C)nn1
inactive: activity change, negative = inhibition [1] -8.26% | activity change, negative = inhibition [2] -3.99% | outcome [3] | Potency [4] > 20.6 µM

c1ccc(Cn2ccnc2)cc1
inactive: activity change, negative = inhibition [1] 3.97% | activity change, negative = inhibition [2] -0.8% | outcome [3] | Potency [4] > 20.6 µM

CCCCSP1(=S)NCCCO1 (stereo not given)
inactive: activity change, negative = inhibition [1] 2.22% | activity change, negative = inhibition [2] 1.86% | outcome [3] | Potency [4] > 20.6 µM

C=CCOC(=O)C1=C(C)OC(N)=C(C#N)[C@@]12C(=O)N(CC(N)=O)c1ccccc12
inactive: activity change, negative = inhibition [1] 6.24% | activity change, negative = inhibition [2] -10.1% | outcome [3] | Potency [4] > 20.6 µM

O=c1[nH]c(=O)n(Cc2ccccc2)c(O)c1C=NCCN1CCOCC1
inactive: activity change, negative = inhibition [1] 1.24% | activity change, negative = inhibition [2] -7.84% | outcome [3] | Potency [4] > 20.6 µM

Cc1ccc(C)c(C2(O)CC(C)N(C)CC2C)c1 (stereo not given)
inactive: activity change, negative = inhibition [1] 22.9% | activity change, negative = inhibition [2] 9.11% | outcome [3] | Potency [4] > 20.6 µM

Nc1ncc(P(=S)(N2CCOCC2)N2CCOCC2)s1
inactive: activity change, negative = inhibition [1] 10.9% | activity change, negative = inhibition [2] 4.78% | outcome [3] | Potency [4] > 20.6 µM

O=c1[nH]c(=O)n(-c2cccc3ccccc23)c(O)c1C=NCCCn1ccnc1
inactive: activity change, negative = inhibition [1] 14.5% | activity change, negative = inhibition [2] -7.5% | outcome [3] | Potency [4] > 20.6 µM

COc1cccc(CN2CCN(C(=O)COc3ccc4ccccc4c3)CC2)c1
inactive: activity change, negative = inhibition [1] 2% | activity change, negative = inhibition [2] 13.9% | outcome [3] | Potency [4] > 20.6 µM

CCCCCCn1c(O)c(C(C)=NC)c(=O)[nH]c1=O
inactive: activity change, negative = inhibition [1] -9.96% | activity change, negative = inhibition [2] 21.1% | outcome [3] | Potency [4] > 20.6 µM

CCCC12CN3CN(C1)CC(CCC)(C3)C2O (stereo not given)
inactive: activity change, negative = inhibition [1] 21.7% | activity change, negative = inhibition [2] -5.01% | outcome [3] | Potency [4] > 20.6 µM

CC(=O)OC1N=C(c2ccccc2)c2ccccc2NC1=O (stereo not given)
inactive: activity change, negative = inhibition [1] -8.32% | activity change, negative = inhibition [2] 11.5% | outcome [3] | Potency [4] > 20.6 µM

C[C@H]1CCCC(=O)CCCCCc2cc(O)cc(O)c2C(=O)O1
inactive: activity change, negative = inhibition [1] -29.6% | activity change, negative = inhibition [2] 22.4% | outcome [3] | Potency [4] > 20.6 µM

COc1ccccc1-n1c(O)c(C=NCCCn2ccnc2)c(=O)[nH]c1=O
inactive: activity change, negative = inhibition [1] 6.21% | activity change, negative = inhibition [2] 10.5% | outcome [3] | Potency [4] > 20.6 µM

COc1cccc(-n2c(O)c(C=NCCN3CCOCC3)c(=O)[nH]c2=O)c1
inactive: activity change, negative = inhibition [1] 0.139% | activity change, negative = inhibition [2] 11% | outcome [3] | Potency [4] > 20.6 µM

C=CCOC(=O)C1=C(C)OC(N)=C(C#N)C12C(=O)N(CN1CCOCC1)c1ccccc12 (stereo not given)
inactive: activity change, negative = inhibition [1] 2.42% | activity change, negative = inhibition [2] -2.25% | outcome [3] | Potency [4] > 20.6 µM

OC(c1ccc(F)cc1)C(c1ccccc1)N1CCOCC1 (stereo not given)
inactive: activity change, negative = inhibition [1] -21.7% | activity change, negative = inhibition [2] -1.44% | outcome [3] | Potency [4] > 20.6 µM

COc1ccc(C2SCC(=O)Nc3c2c(=O)[nH]n3C2CCCCCC2)cc1 (stereo not given)
inactive: activity change, negative = inhibition [1] -18.2% | activity change, negative = inhibition [2] 1.93% | outcome [3] | Potency [4] > 20.6 µM

CC(C)C(=O)N1CCN(CCN=Cc2c(O)n(C)c(=O)n(C)c2=O)CC1
inactive: activity change, negative = inhibition [1] 10.2% | activity change, negative = inhibition [2] -6.53% | outcome [3] | Potency [4] > 20.6 µM

CCOC(=O)[C@]1(C#N)[C@@H]2C=CC(C(C)=O)=CN2[C@@H](C(N)=O)[C@@H]1c1ccsc1
inactive: activity change, negative = inhibition [1] -0.365% | activity change, negative = inhibition [2] -15.2% | outcome [3] | Potency [4] > 20.6 µM

CC(C)(C)OC(=O)c1c(N)n(Cc2ccco2)c2nc3ccccc3nc12
inactive: activity change, negative = inhibition [1] -26.4% | activity change, negative = inhibition [2] 5.75% | outcome [3] | Potency [4] > 20.6 µM

Cc1ccc(-n2c(O)c(C=NCCN3CCOCC3)c(=O)[nH]c2=O)cc1
inactive: activity change, negative = inhibition [1] 6.04% | activity change, negative = inhibition [2] 13.7% | outcome [3] | Potency [4] > 20.6 µM

O=c1[nH]c(=O)n(Cc2ccccc2)c(O)c1C=NCCN1CCNCC1
inactive: activity change, negative = inhibition [1] 1.47% | activity change, negative = inhibition [2] -23.3% | outcome [3] | Potency [4] > 20.6 µM

CC(=O)OC1(Cc2ccccc2)CN2CCC1c1ccccc12 (stereo not given)
inactive: activity change, negative = inhibition [1] -0.0283% | activity change, negative = inhibition [2] -23.5% | outcome [3] | Potency [4] > 46 µM

CCCCNC(=O)Nc1ccc(C(O)(C(=O)OC)C(F)(F)F)cc1 (stereo not given)
inactive: activity change, negative = inhibition [1] -12.1% | activity change, negative = inhibition [2] 26.8% | outcome [3] | Potency [4] > 20.6 µM

C=CCC1(CN2CCCCCC2=O)C(=O)NC(=O)NC1=O
inactive: activity change, negative = inhibition [1] 1.22% | activity change, negative = inhibition [2] 2.02% | outcome [3] | Potency [4] > 20.6 µM

CCN(CC)CCCC(C)N=C(c1ccccc1)c1c(O)n(C)c(=O)n(C)c1=O (stereo not given)
inactive: activity change, negative = inhibition [1] -17.7% | activity change, negative = inhibition [2] -29.5% | outcome [3] | Potency [4] > 20.6 µM

CC(=C1C(=O)c2ccccc2C1=O)N1CCN(CCN=Cc2c(O)n(C)c(=O)n(C)c2=O)CC1
inactive: activity change, negative = inhibition [1] -15.2% | activity change, negative = inhibition [2] -5.34% | outcome [3] | Potency [4] > 20.6 µM

CC(C)Cc1[nH]c(=O)c(C#N)c2c1CCC2
inactive: activity change, negative = inhibition [1] 8.3% | activity change, negative = inhibition [2] 18.5% | outcome [3] | Potency [4] > 20.6 µM

CCCCC1(CN2CCCC2=O)C(=O)NC(=O)NC1=O
inactive: activity change, negative = inhibition [1] 7.49% | activity change, negative = inhibition [2] -2.56% | outcome [3] | Potency [4] > 20.6 µM

COc1cc2[nH]c(=O)n(-c3cccc(Cl)c3)c(=O)c2cc1OC
inactive: activity change, negative = inhibition [1] 9.62% | activity change, negative = inhibition [2] 13.7% | outcome [3] | Potency [4] > 20.6 µM

CC(=O)OC1(c2ccc(C)cc2)CN2CCC1c1ccccc12 (stereo not given)
inactive: activity change, negative = inhibition [1] 7.68% | activity change, negative = inhibition [2] -10.3% | outcome [3] | Potency [4] > 20.6 µM
